# Test results published in PubChem BioAssay (Tox21).
# Inconclusive results are not listed. Active and inactive are the calls of the source. The call rests on the fitted dose curve; in most records, active means well fitted cell-killing curve with a large enough effect in the repeat runs; inconclusive means weak or mixed curves, or effect the other way; inactive means flat fitted curve, though single readings scatter.
# Test: qHTS RealTime-Glo MT Cell Viability Assay in HEK293 cells - 32 hour (AID 1224868); further: nearly all actives have a fitted effect of over 50% in size; on activity change, negative = cytotoxic: top concentration of the series differs between compounds
# Settings: RealTime-Glo luminescence; series mostly up to 76.8 µM; activity change, negative = cytotoxic: at the top concentration
# Text: National Center for Advancing Translational Sciences [NCATS]
# NIH Chemical Genomics Center [NCGC]
# U.S. Environmental Protection Agency [EPA]
# National Institutes of Environmental Health Sciences [NIEHS]
# National Toxicology Program [NTP]
# U.S. Food and Drug Administration [FDA]
# Measure of cell viability is critical in the cell-base assay. Analysis of cell viability is necessary for the characterization of cell responses to cytotoxic drugs and environmental stress. A RealTime-Glo MT Cell Viability Assay to monitor cell viability in real time of continues cell culture during 40 hours of compound treatment was used to screen Tox21 10K library compounds in Hek293 cells. The RealTime-Glo MT Cell Viability Assay is a nonlytic, homogeneous, bioluminescent method to measure cell viability in real time using a simple, plate-based method. The assay involves adding NanoLuc luciferase and a cell-permeant prosubstrate to cells in culture. Viable cells reduce the proprietary prosubstrate to generate a substrate for NanoLuc luciferase. This substrate diffuses from cells into the surrounding culture medium, where it is rapidly used by the NanoLuc Enzyme to produce a luminescent signal. The signal correlates with the number of viable cells, making the assay well suited for cytotoxicity studies.
# Tox21 Assay Protocol Summary:
# The mixture of Hek293 cell suspension and reagents were dispensed at 600cells/6 ul/well in 1536-well tissue culture treated black solid bottom plates using a Multidrop dispenser. After the assay plates were incubated at a 37 C/5% CO2 incubator for 5 hours, 23 nL of compounds dissolved in DMSO, positive and negative controls was transferred to the assay plate by a pintool work station. The plates were incubated at 37 C for 40 hours. The luminescence intensity were measured at 0h, 8h, 16h, 24h, 32h and 40h time points using ViewLux plate reader during compound treatment.
# On the % scale 0 is the no-effect control and ±100 the full control effect; potency means the concentration at half of the fitted maximal effect.
SMILES,"activity change, negative = cytotoxic",Potency
CC(=O)NC(=O)c1ccccc1O,0.556% [at 35.3 µM] (inactive),–
CC(C)(C#N)Nc1nc(Cl)nc(NC2CC2)n1,-0.337% (inactive),–
O=S(=O)(O)c1cc(O)c(O)c(S(=O)(=O)O)c1,-3.44% (inactive),–
COC(=O)C1=C(C)NC(C)=C(C(=O)OC(C)C)C1c1cccc2nonc12 (stereo not given),–,19 µM (active)
O=[N+]([O-])c1ccc(/C=N\O)o1,-1.88% [at 35.3 µM] (inactive),–
COc1cc(-c2ccc(=O)[nH]n2)ccc1OC(F)F,-2.78% [at 35.3 µM] (inactive),–
CCCCCCCCN1CCCC1=O,-7.37% (inactive),–
c1ccc(CCc2ccccc2)cc1,-7.21% (inactive),–
C=CCOCC(O)CO (stereo not given),12.6% (inactive),–
Cc1ccc(C(=O)c2ccc(CC(=O)O)n2C)cc1,2.62% [at 35.3 µM] (inactive),–
CCOC(=O)c1ccccc1,-0.928% (inactive),–
COCCOCC(OC)OC,-0.682% [at 35.3 µM] (inactive),–
CC(C)c1ccc2ncccc2c1,-0.162% (inactive),–
CN(C)C(=O)Oc1ccc[n+](C)c1,-2.61% [at 35.3 µM] (inactive),–
CCCC(C)C(=O)OCC (stereo not given),2.38% (inactive),–
C[N+]1(CC2COC(c3ccccc3)(c3ccccc3)O2)CCCCC1 (stereo not given),-5.88% [at 15.8 µM] (inactive),–
O=C(CO)[C@@H](O)[C@H](O)[C@@H](O)CO,6.54% [at 35.3 µM] (inactive),–
C=C(C)C(=O)OCC(O)CO (stereo not given),1.95% [at 35.3 µM] (inactive),–
Nc1ccccn1,-7.25% (inactive),–
CCCCS(=O)(=O)N[C@@H](Cc1ccc(OCCCCC2CCNCC2)cc1)C(=O)O,0.921% [at 35.3 µM] (inactive),–

SMILES,"activity change, negative = cytotoxic",Potency
CC[N+](C)(CC)CCOC(=O)C1c2ccccc2Oc2ccccc21,0.0658% [at 35.3 µM] (inactive),–
CC(C)(C)OC(=O)c1cccc(N)c1,-9.49% (inactive),–
CCCCCCCCCCCCSC,0.355% (inactive),–
NC(=O)NC1N=C([O][Al])NC1=O (stereo not given),2.46% [at 35.3 µM] (inactive),–
CNCCO,21.4% (inactive),–
CCOc1ccc2nc(S(N)(=O)=O)sc2c1,2.46% [at 35.3 µM] (inactive),–
Cc1ccc(C(=O)c2ccccc2)cc1,-5.78% (inactive),–
CCOC(=O)OC(C)OC1=C(C(=O)Nc2ccccn2)N(C)S(=O)(=O)c2ccccc21 (stereo not given),-0.251% [at 35.3 µM] (inactive),–
CN1C(C)(C)CC(O)CC1(C)C,0.969% (inactive),–
O=C(CO)[C@@H](O)[C@H](O)[C@H](O)CO,1.9% (inactive),–
CCOC(=O)C(=O)CCCCCCl,3.3% [at 35.3 µM] (inactive),–
CCN[C@H]1C[C@H](C)S(=O)(=O)c2sc(S(N)(=O)=O)cc21,0.194% [at 35.3 µM] (inactive),–
C[N+](C)(C)CCCCCCCCCC[N+](C)(C)C,7.19% [at 35.3 µM] (inactive),–
Cc1nc2ccc(CN(C)c3ccc(C(=O)N[C@@H](CCC(=O)O)C(=O)O)s3)cc2c(=O)[nH]1,-11.5% [at 35.3 µM] (inactive),–
C=CCCC(=O)O,1.92% (inactive),–
C[N+](C)(CCOc1ccccc1)Cc1cccs1,6.13% [at 35.3 µM] (inactive),–
c1ccc2sc(SN3CCOCC3)nc2c1,2.73% [at 35.3 µM] (inactive),–
NCCCC(N)(C(=O)O)C(F)F (stereo not given),-0.283% [at 35.3 µM] (inactive),–
CCCCCCC1CCC(=O)O1 (stereo not given),10.4% (inactive),–
CCN[C@@H]1C[C@H](N)[C@@H](OC2OC(CN)=CCC2N)[C@H](O)[C@H]1O[C@H]1OC[C@](C)(O)[C@H](NC)[C@H]1O (stereo not given in full),4.65% [at 0.29 µM] (inactive),–
